# Test results reported in the supplement of paper PMC10849652.
# About 7,900 targets were measured; listed, in parts, are those with a hit and a random draw of the rest. About 0.6% of all pairs of compound and target were hits. A number with no mark means an inactive call.
# How the values were obtained:
# Assay in all cases: log2 fold change, soluble protein after heating vs DMSO (PISA); higher = thermal stabilisation; K562 cells, 10 uM, 30 min; active = over 0.2 and 3.5 SD of the protein, either way, in both replicates (recomputed)
# [1] = compound: CS(=O)(=O)c1ccc(-c2cnc(N)c(C(=O)Nc3ccccc3)n2)cc1
# In short: (§1)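 Soluble protein was quantified by TMTpro 16plex LC-MS/MS after channel sums were equalised. It was obtained as the supernatant after 21,000xg for 90 min from pooled aliquots of K562 cells (2×10^6 cells/mL, 10 μM compound, 30 min) heated for 3 min across 48°C-58°C and extracted in PBS with 0.5% NP-40 at 4°C. Thermal stability values are relative to control samples and come from duplicates. They are given as log2 fold changes.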
# crizotinib = compound: C[C@@H](Oc1cc(-c2cnn(C3CCNCC3)c2)cnc1N)c1c(Cl)ccc(F)c1Cl [crizotinib]
# In short: as §1
# [2] = compound: C[C@@H]1COCCN1C2=NC(=NC(=C2)C3(CC3)S(=O)(=O)C)C4=C5C=CNC5=CC=C4
# In short: as §1
# [3] = compound: C[C@H](C1=CC=C(C=C1)C(=O)NC2=C3C=CNC3=NC=C2)N
# In short: as §1
# duvelisib = compound: C[C@H](Nc1ncnc2nc[nH]c12)c1cc2cccc(Cl)c2c(=O)n1-c1ccccc1 [duvelisib]
# In short: as §1
# gandotinib = compound: Cc1cc(Nc2cc(CN3CCOCC3)c3nc(C)c(Cc4ccc(Cl)cc4F)n3n2)n[nH]1 [gandotinib]
# In short: as §1
# tozasertib = compound: Cc1cc(Nc2cc(N3CCN(C)CC3)nc(Sc3ccc(NC(=O)C4CC4)cc3)n2)n[nH]1 [tozasertib]
# In short: as §1
# [4] = compound: Cc1cc(SCc2sc(-c3ccc(C(F)(F)F)cc3)nc2C)ccc1OCC(=O)O
# In short: as §1
# doramapimod = compound: Cc1ccc(-n2nc(C(C)(C)C)cc2NC(=O)Nc2ccc(OCCN3CCOCC3)c3ccccc23)cc1 [doramapimod]
# In short: as §1
# ispinesib = compound: Cc1ccc(C(=O)N(CCCN)[C@@H](c2nc3cc(Cl)ccc3c(=O)n2Cc2ccccc2)C(C)C)cc1 [ispinesib]
# In short: as §1
# bafetinib = compound: Cc1ccc(NC(=O)c2ccc(CN3CC[C@H](N(C)C)C3)c(C(F)(F)F)c2)cc1Nc1nccc(-c2cncnc2)n1 [bafetinib]
# In short: as §1
# [5] = compound: Cc1cccc(CC(=O)N2CCc3c2ccc(-c2cn(C)c4ncnc(N)c24)c3F)n1
# In short: as §1
# nilotinib = compound: Cc1cn(-c2cc(NC(=O)c3ccc(C)c(Nc4nccc(-c5cccnc5)n4)c3)cc(C(F)(F)F)c2)cn1 [nilotinib]
# In short: as §1
# [6] = compound: Cc1nc(Nc2n[nH]c3c2CN(C(=O)N[C@H](CN(C)C)c2ccccc2)C3(C)C)c2sccc2n1
# In short: as §1
# dasatinib = compound: Cc1nc(Nc2ncc(C(=O)Nc3c(C)cccc3Cl)s2)cc(N2CCN(CCO)CC2)n1 [dasatinib]
# In short: as §1
# [7] = compound: Cc1ncc(-c2ccnc(Nc3ccc(S(C)(=O)=O)cc3)n2)n1C(C)C
# In short: as §1
# [8] = compound: Cn1cc(-c2ccc3c(c2)CCN3C(=O)Cc2cccc(C(F)(F)F)c2)c2c(N)ncnc21
# In short: as §1
# [9] = compound: Cn1cc(-c2ccc3nnc(C(F)(F)c4ccc5ncccc5c4)n3n2)cn1
# In short: as §1
# tipifarnib = compound: Cn1cncc1[C@@](N)(c1ccc(Cl)cc1)c1ccc2c(c1)c(-c1cccc(Cl)c1)cc(=O)n2C [tipifarnib]
# In short: as §1
# mubritinib = compound: FC(F)(F)c1ccc(/C=C/c2nc(COc3ccc(CCCCn4ccnn4)cc3)co2)cc1 [mubritinib]
# In short: as §1
# UniProt P62318, sequence (P62318 whole entry, looked up): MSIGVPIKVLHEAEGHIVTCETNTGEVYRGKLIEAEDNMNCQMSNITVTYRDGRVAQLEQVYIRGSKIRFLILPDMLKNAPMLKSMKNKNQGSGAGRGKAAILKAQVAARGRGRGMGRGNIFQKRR
# UniProt Q05519, sequence (Q05519 whole entry, looked up): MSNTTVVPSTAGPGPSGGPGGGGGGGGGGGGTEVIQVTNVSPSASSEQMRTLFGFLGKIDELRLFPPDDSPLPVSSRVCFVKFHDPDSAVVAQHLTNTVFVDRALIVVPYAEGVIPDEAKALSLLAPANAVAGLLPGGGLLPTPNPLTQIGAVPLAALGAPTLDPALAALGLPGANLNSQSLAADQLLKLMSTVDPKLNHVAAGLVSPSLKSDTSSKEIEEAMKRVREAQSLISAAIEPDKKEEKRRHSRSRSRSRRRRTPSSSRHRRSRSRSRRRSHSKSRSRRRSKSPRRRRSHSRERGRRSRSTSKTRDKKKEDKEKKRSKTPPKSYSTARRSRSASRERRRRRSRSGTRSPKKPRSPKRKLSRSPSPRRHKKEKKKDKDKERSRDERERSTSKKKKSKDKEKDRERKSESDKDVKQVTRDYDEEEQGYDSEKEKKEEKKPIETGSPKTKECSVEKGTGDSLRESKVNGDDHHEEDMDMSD
# UniProt Q9Y6I9, sequence (Q9Y6I9 whole entry, looked up): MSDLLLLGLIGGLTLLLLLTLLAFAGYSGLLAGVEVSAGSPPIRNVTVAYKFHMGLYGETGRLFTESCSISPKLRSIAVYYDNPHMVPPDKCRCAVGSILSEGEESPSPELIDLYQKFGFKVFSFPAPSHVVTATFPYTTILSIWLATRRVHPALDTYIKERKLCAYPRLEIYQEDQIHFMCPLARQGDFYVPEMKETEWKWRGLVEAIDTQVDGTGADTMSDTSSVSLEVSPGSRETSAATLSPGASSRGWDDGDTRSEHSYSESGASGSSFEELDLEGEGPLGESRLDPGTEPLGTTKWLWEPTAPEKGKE
# UniProt P63165, sequence (P63165 whole entry, looked up): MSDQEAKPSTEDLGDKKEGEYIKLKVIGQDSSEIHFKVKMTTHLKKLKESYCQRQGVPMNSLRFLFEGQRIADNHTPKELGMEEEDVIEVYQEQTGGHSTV
# UniProt Q01085, sequence (Q01085 whole entry, looked up): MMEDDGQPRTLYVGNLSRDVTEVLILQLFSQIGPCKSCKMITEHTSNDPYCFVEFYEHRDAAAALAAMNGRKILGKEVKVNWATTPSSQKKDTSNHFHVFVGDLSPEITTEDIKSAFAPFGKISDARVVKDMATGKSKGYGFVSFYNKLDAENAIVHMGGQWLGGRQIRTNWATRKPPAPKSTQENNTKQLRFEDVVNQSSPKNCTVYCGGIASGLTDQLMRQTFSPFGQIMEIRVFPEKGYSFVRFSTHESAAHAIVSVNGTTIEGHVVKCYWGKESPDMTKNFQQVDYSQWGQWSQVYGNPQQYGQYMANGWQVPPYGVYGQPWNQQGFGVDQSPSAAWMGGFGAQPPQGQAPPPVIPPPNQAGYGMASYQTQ
# UniProt P84103, sequence (P84103 whole entry, looked up): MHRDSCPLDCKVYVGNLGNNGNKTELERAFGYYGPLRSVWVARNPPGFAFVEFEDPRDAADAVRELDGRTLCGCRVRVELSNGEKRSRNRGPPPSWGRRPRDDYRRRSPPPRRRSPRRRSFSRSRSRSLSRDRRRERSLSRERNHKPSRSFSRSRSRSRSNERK
# UniProt O43615, sequence (O43615 whole entry, looked up): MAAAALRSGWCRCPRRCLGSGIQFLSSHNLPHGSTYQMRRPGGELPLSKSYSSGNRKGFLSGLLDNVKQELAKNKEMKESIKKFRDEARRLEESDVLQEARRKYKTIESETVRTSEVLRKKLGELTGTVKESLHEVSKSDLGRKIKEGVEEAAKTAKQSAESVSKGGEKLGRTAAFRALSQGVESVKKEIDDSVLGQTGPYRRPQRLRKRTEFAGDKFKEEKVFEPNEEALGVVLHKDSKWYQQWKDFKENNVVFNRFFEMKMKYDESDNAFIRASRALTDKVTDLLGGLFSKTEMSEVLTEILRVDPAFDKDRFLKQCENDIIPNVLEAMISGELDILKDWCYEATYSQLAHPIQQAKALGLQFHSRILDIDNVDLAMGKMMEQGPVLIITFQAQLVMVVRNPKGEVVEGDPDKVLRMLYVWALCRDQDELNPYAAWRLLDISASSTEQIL
# UniProt P50225, sequence (P50225 whole entry, looked up): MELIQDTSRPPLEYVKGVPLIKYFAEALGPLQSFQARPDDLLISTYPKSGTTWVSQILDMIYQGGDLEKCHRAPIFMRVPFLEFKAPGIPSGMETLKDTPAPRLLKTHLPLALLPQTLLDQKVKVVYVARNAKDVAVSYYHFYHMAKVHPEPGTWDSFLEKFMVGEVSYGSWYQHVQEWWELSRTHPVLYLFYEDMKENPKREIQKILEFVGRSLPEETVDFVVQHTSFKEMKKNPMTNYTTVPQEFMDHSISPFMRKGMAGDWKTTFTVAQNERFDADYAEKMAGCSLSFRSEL
# UniProt O95149, sequence (O95149 whole entry, looked up): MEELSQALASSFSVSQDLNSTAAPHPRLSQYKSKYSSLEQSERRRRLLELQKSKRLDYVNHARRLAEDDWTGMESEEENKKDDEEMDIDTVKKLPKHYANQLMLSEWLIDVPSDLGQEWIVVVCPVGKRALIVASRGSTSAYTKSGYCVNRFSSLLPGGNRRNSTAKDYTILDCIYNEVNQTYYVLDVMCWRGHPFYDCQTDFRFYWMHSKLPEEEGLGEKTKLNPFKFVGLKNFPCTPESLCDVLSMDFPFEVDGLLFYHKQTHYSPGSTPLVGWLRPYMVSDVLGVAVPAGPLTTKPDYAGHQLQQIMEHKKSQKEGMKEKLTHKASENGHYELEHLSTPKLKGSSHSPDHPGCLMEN
# UniProt Q8WUH2, sequence (Q8WUH2 whole entry, looked up): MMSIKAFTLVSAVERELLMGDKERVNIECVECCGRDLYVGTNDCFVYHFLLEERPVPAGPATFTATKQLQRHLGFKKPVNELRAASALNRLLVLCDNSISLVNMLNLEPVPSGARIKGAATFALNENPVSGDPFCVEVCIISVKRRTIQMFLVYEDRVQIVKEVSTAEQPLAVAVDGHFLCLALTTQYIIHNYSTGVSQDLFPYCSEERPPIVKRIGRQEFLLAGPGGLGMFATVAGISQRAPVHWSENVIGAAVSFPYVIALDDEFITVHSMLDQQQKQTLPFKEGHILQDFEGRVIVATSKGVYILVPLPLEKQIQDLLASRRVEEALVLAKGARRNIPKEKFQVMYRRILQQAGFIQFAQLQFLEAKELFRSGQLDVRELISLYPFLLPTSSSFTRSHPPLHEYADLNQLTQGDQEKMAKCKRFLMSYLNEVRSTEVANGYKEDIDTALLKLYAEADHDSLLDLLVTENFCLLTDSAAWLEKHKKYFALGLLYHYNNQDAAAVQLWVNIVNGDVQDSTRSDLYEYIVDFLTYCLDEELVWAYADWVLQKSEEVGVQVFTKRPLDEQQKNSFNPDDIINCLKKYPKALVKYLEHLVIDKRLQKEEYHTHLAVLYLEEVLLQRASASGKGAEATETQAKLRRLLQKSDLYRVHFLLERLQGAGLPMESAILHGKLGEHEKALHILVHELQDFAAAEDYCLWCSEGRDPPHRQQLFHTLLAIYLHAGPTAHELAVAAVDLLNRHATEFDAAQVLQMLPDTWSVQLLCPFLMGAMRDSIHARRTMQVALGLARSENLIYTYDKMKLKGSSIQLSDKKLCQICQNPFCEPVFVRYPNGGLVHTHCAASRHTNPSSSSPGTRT
# UniProt P62072, sequence (P62072 whole entry, looked up): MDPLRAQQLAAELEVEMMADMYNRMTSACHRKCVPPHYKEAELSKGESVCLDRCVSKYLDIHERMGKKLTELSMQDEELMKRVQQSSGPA
# UniProt Q15526, sequence (Q15526 whole entry, looked up): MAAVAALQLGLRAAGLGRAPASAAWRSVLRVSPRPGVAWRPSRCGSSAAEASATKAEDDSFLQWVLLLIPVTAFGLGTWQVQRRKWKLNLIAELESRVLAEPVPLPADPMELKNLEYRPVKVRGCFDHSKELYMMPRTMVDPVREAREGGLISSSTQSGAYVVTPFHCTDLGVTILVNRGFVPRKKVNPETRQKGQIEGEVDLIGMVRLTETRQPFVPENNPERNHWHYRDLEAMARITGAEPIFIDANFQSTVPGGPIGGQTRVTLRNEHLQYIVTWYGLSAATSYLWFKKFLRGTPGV
# UniProt Q02447, sequence (Q02447 whole entry, looked up): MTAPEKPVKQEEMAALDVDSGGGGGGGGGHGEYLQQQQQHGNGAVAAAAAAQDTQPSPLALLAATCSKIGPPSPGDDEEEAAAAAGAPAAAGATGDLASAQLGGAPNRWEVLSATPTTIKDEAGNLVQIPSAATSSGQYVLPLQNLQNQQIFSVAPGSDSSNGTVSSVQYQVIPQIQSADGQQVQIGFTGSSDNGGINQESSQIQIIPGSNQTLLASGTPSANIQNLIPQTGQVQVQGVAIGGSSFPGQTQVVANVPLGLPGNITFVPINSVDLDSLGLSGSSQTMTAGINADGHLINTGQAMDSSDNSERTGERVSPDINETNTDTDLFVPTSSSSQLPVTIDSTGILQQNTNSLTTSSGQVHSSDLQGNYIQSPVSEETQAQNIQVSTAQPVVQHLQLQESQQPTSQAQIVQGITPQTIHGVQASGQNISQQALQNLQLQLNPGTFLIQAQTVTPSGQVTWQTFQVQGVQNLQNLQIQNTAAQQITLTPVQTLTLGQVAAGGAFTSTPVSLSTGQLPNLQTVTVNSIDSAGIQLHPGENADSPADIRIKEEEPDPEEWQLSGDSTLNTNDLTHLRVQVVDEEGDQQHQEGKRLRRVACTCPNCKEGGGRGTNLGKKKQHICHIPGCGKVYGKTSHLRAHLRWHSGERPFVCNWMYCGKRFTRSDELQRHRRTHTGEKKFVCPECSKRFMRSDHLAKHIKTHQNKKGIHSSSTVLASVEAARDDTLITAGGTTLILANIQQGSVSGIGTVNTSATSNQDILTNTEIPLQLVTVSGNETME
Target,log2 fold change [1],log2 fold change (crizotinib),log2 fold change [2],log2 fold change [3],log2 fold change (duvelisib),log2 fold change (gandotinib),log2 fold change (tozasertib),log2 fold change [4],log2 fold change (doramapimod),log2 fold change (ispinesib),log2 fold change (bafetinib),log2 fold change [5],log2 fold change (nilotinib),log2 fold change [6],log2 fold change (dasatinib),log2 fold change [7],log2 fold change [8],log2 fold change [9],log2 fold change (tipifarnib),log2 fold change (mubritinib)
SP3 (UniProt Q02447),-0.005,0.013,-0.071,0.123,0.031,0.086,0.032,0,0.089,-0.046,0.022,-0.018,-0.01,0.093,0,-0.042,-0.044,0.103,-0.041,-0.045
SRSF3 (UniProt P84103),-0.081,0.061,-0.27,0.128,-0.081,0.247,-0.027,-0.024,-0.019,-0.095,0.126,-0.028,0.075,-0.544 (active),0.173,0.082,-0.199,-0.154,0.134,-0.097
SNRPD3 (UniProt P62318),-0.102,0.011,0.036,0.041,0.039,0.034,-0.035,-0.04,0.055,0.006,0.013,-0.077,0.034,0.077,0.08,0.107,-0.097,-0.06,0.024,0.011
SNUPN (UniProt O95149),0.019,-0.187,0.045,-0.007,-0.001,-0.074,0.017,-0.014,-0.007,0.029,-0.031,0.006,-0.025,-0.009,-0.051,0.018,0.013,-0.054,0.003,0.06
TGFBRAP1 (UniProt Q8WUH2),-0.081,-0.367,0.051,0.067,-0.088,-0.142,0.051,0.087,0,-0.221,-0.05,0.482 (active),-0.122,-0.125,-0.153,0.091,-0.151,-0.16,0.032,0.053
SRSF11 (UniProt Q05519),-0.037,0.015,0.045,-0.277 (active),0.021,-0.068,0.004,0.067,-0.015,0.08,0.071,0.105,-0.024,-1.01 (active),-0.034,-0.001,-0.078,0.015,-0.029,-0.01
SURF1 (UniProt Q15526),-0.001,-0.008,0.043,-0.013,0,-0.066,0.016,0.032,0.01,-0.181,-0.184,-0.042,-0.065,0.028,-0.028,0.011,0.021,0.019,-0.061,0.042
TIMM44 (UniProt O43615),-0.028,-0.207,0.056,-0.015,0.085,-0.258,-0.038,0.091,-0.035,-0.128,-0.355 (active),0.045,-0.062,-0.066,-0.192,0.006,0.026,-0.002,-0.054,0.001
TIAL1 isoform 2 (UniProt Q01085),0.008,-0.039,0.023,-0.014,0.006,-0.048,-0.023,0.046,-0.054,0.01,-0.072,-0.028,-0.023,0.036,-0.021,0.074,0.009,-0.001,0.015,0.013
SUMO1 (UniProt P63165),-0.125,0.06,-0.045,0.176,-0.137,0.064,0,-0.039,-0.038,0.039,-0.071,-0.023,-0.022,-0.078,0.041,-0.04,-0.209,-0.068,-0.35,0.001
TEX264 (UniProt Q9Y6I9),0.361,0.079,0.064,0.176,0.037,-0.059,0.113,-0.028,0.039,-0.016,0.391,0.007,0.241,0.111,0.265,0.845 (active),0.047,0.114,-0.006,0.047
TIMM10 (UniProt P62072),-0.035,0.051,0.099,-0.006,0.105,0.052,0.053,0.027,0.021,0.103,-0.081,0.027,0.014,0.005,0.114,-0.027,-0.05,0.153,0.048,-0.024
SULT1A1 (UniProt P50225),-0.019,0.065,0.065,-0.073,-0.101,-0.029,0.006,0.035,0.016,-0.018,-0.067,0.222,-0.072,-0.065,-0.172,-0.002,0.333 (active),0.353 (active),-0.097,-0.069
